In PubChem BioAssay AID624309 (Sanford-Burnham Center for Chemical Genomics, 2012) one finds inhibition data, which are given here for 31 compounds.

Screen size: about 2,000 compounds; about 260 (13%) were called active. These entries were drawn from the full list. A number with no mark means an inactive call. Rule as the data show it: active = inhibition mostly above about 42% (no sharp cut-off); inactive = mostly below about 42%.

This assay deals with Nicotinate mononucleotide adenylyltransferase NadD (Staphylococcus aureus N315). Kind of assay: inhibitors of S. aureus NadD, confirmation, biochemical, colorimetric, single concentration (AID 624309). The settings on record: purified S. aureus NadD, colorimetric enzyme assay; at 20 µM; active compounds read high.
By inhibition is commonly meant the relative decrease from the control value, in per cent. As for `Cc1cc2nc(-c3ccco3)c(Cc3cccc(F)c3)n2c(C)c1Br`, the inhibition is 22.4%.

Turning to `COc1ccc(-n2c(SCC(=O)Nc3sc4c(c3C#N)CCCC4)nnc2-c2ccc(O)cc2)cc1`, the inhibition was 6.59%.

On to `NNc1cccc(C=Cc2ccccc2)cc1=O`, for which the inhibition was 39.5%. `CCOc1ccc2nc(/N=C/c3nc(-c4ccccc4)oc3O)sc2c1`: the inhibition is 5.96%.

For `c1ccc(-c2nccc(-c3ccc(-n4cnc5ccccc54)cc3)n2)nc1`, the inhibition was 16.5%. Take `COC(=O)c1ccc2nc(-c3ccc(C)cc3)c(Cc3ccc(OC)cc3C)n2c1`: the inhibition was 12.6%.

Regarding `C[C@H](CO)N1C[C@H](C)[C@H](CN(C)C(=O)Nc2ccc(C(F)(F)F)cc2)Oc2c(NC(=O)c3ccncc3)cccc2C1=O`, the inhibition was 27.5%. For the compound `CCOc1ccc(NC(=O)c2ccc(NC(=O)COC(=O)c3ccc(NC(=O)CC#N)cc3)cc2)cc1`, the inhibition was 15.8%. Turning to `Nc1[nH]c(=S)nc2nc(-c3ccccc3)c(-c3ccccc3)nc12`, the inhibition was 38.5%. Turning to `Cc1cc(C)c(S(=O)(=O)NN=C2c3ccccc3[C@H]3Cc4csc[n+]4[C@@H]23)c(C)c1`, the inhibition is 30.1%. Consider `O=C(Nc1nnc(-c2ccccc2)o1)c1cc(-c2cccs2)nc2ccccc12`, for which the inhibition was 55.5% (active). On to `CCC(NC(=O)c1cc(COc2ccc(F)c(F)c2)on1)c1ccncc1` (stereo unspecified), for which the inhibition is 2.18%. The result for `Cc1ccc(C(=O)Oc2coc(CSc3nnc(NC(=O)c4cccs4)s3)cc2=O)cc1C` reads 13.8%. As for `Cc1ccc(-c2nc(-c3cccnc3)sc2CC(=O)Nc2ccc(C)c(Cl)c2)cc1`, the inhibition was -1.82%. The result for `Cc1ccc(C(=O)NNC(=O)c2cc3cc4ccccc4nc3s2)cc1` reads 65.5% (active). `COc1ccc(NC(=O)/C(C#N)=C\c2cc(OC)c(OCc3ccc(C(=O)O)cc3)cc2Br)cc1`: the inhibition is 11%. For the compound `O=C(NCC(=O)N1CCN(c2ccccc2O)CC1)c1ccc2ccccc2c1`, the inhibition was 34.8%.

On to `COCCCn1c(=O)/c(=C/c2ccccc2OC(C)C)s/c1=C(\C#N)C(=O)Nc1ccc(C(=O)O)cc1`, for which the inhibition was 12.9%.

Consider `Cc1cc(O)c(C(=O)/C=C/c2c(F)c(F)c(F)c(F)c2F)c(=O)o1`, for which the inhibition was 12.9%. Turning to `CC1(OC(=O)C2CCCC2)C(=O)C=C2C=C(c3ccc(C#N)cc3)OC=C2C1=O` (stereo unspecified), the inhibition was 73.5% (active). For the compound `CCOc1ccc(-c2n[nH]c(=S)n2/N=C/c2cc3c(cc2[N+](=O)[O-])OCO3)cc1`, the inhibition is 4.81%. Regarding `CC(C)(C)C(=O)Nc1ccc(C(=O)N/N=C/c2ccccc2OC(=O)c2ccc(Cl)cc2Cl)cc1`, the inhibition is 0.49%. The result for `C=CC1=C(C(=O)O)N2C(=O)[C@@H](NC(=O)/C(=N/OCC(=O)O)c3csc(N)n3)[C@H]2SC1` reads 95.8% (active). With `Cc1ccc(Nc2nc(-c3sc(NC(=O)c4ccccc4)nc3C)cs2)cc1`, the inhibition is 38.5%. Take `O=C1Nc2cc(C(=O)N3CCN(c4ccc(F)cc4)CC3)ccc2NC1CSCc1cccc(F)c1` (stereo unspecified): the inhibition is 41.8%. Regarding `CCCn1c(C(C)Nc2nc(-c3ccc(C)cc3)cs2)nc2cc(Cl)c(N3CCCCC3)cc21` (stereo unspecified), the inhibition was 0.81%. For `COc1ccc(Br)cc1/C=N/Nc1ccc(S(=O)(=O)Nc2ccccc2C(=O)O)cc1[N+](=O)[O-]`, the inhibition was 73.9% (active). For the compound `Cc1ccc(-c2cc(C(=O)N/N=C/C=C/c3ccco3)c3ccccc3n2)cc1C`, the inhibition was 4.81%. Regarding `O=C(COc1ccc([N+](=O)[O-])cc1)Nc1ccc(N2CCCC2)cc1`, the inhibition is -0.14%. Regarding `Cc1ccc(Cc2cnc(NC(=O)/C(C#N)=C/c3ccc(-c4cccc([N+](=O)[O-])c4)o3)s2)cc1`, the inhibition was 5.75%.

Consider `CCOc1ccc2nc(N3CCCN(C(=O)Nc4ccccc4C)CC3)c(C#N)cc2c1`, for which the inhibition is -3.08%.
